High-throughput results as filed in PubChem BioAssay.
This excerpt belongs to a sample that is enriched for hits.
TTR transcr act: TTR transcription activators in neuroblastoma reporter cells, primary screen, cell-based, luminescence, SH-SY5Y, TTR promoter Gaussia luciferase; 100% = recombinant luciferase protein wells; activation, % at 16.7 µM; 92,000 tested, 1.3% active;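 active = activation above the mean of all tested compounds plus 3 SD, cut at about 9.5% in these data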;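 also: cells exposed to compounds for one day before reading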
HuH7 TTR inh: TTR promoter reporter inhibitors in hepatoma cells, counter-screen for TTR transcription activator project, cell-based, luminescence, HuH7 hepatoma; shares compounds with TTR transcr act; HuH7 TTR promoter-Gaussia luciferase reporter; inhibition, % at 16.7 µM; 1,100 tested, 4% active;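 active = average inhibition above the solvent-only control wells' mean plus 3 SD, cut at about 15% in these data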;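 also: inhibitors lower well luminescence so higher value means more inhibition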
TTR up confirm: TTR transcription activators, retest, confirmation, cell-based, luminescence, SH-SY5Y, triplicate; shares compounds with TTR transcr act; SHSY5Y TTR promoter Gaussia luciferase; 100% = purified Lucia enzyme wells, no cells; activation, % at 16.7 µM; 1,100 tested, under 10 active;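 active = mean activation above a set limit taken from the earlier primary screen, cut at about 11% in these data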
Hits are given with their value.

For O=S1(=O)[C@H]2C[C@@H]3C=C[C@@]2(CN1Cc1ccc(Cl)cc1)O3 the results were TTR transcr act 17, HuH7 TTR inh inactive and TTR up confirm inactive.
For COc1ccc(CN2C(=O)[C@]3(NCCc4c3[nH]c3ccc(OC)cc43)c3cc(F)ccc32)cc1 the results were TTR transcr act inactive.
Screening Cc1cc(NC(=O)CCCn2nc([N+](=O)[O-])cc2C)no1 returned TTR transcr act inactive.
COc1ccc(-c2cc(C(F)(F)F)n3nc(C(=O)O)nc3n2)cc1 was read as TTR transcr act inactive.
Screening C[C@H]1[C@@H](OC(=O)NCCc2ccccc2)CC[C@@]23CCCN2C(=O)CCC[C@@H]13 returned TTR transcr act inactive.
`CCS(=O)(=O)C(=C1Nc2ccccc2N1)S(=O)(=O)CC` gave TTR transcr act 21, HuH7 TTR inh inactive and TTR up confirm inactive.
For Cc1cc2c(NC(=O)Nc3ccc(C(F)(F)F)cc3)cccc2nn1 the results were TTR transcr act inactive.
Screening CCOC(=O)c1c(-c2ccc(-c3ccccc3)cc2)csc1NC(=O)CCN1CCOCC1 returned TTR transcr act inactive.
`CCC[C@H]1[C@@H](NC(=O)c2cccc(C(F)(F)F)c2)CC[C@@]23CCCN2C(=O)CCC[C@@H]13` gave TTR transcr act inactive.
`COCC(=O)N(c1ccc(C(C)(C)C)cc1)C(C(=O)NC(C)(C)C)c1cccnc1` (stereo not given) gave TTR transcr act inactive.
`COC(=O)[C@]12C[C@H](CC(=O)NCc3ccccc3)C(=O)N(Cc3cccc4ccccc34)C1=C[C@H](COCc1ccccc1)O[C@@H]2C` gave TTR transcr act inactive.
Screening CCOC(=O)[C@@]12CCCC=C1N(CCc1ccc(Cl)cc1)C(=O)[C@H]2CC(=O)N1CCCCC1 returned TTR transcr act inactive.
`COCCNC(=O)C1c2cc(OC)c(OC)cc2C(=O)N(C)C1c1cccnc1` (stereo not given) gave TTR transcr act inactive.
`CCOC(=O)N/N=C/c1ccc(F)cc1F` gave TTR transcr act 26, HuH7 TTR inh inactive and TTR up confirm inactive.
`COc1ccc2c(c1)N[C@@](CCN1C(=O)c3ccccc3C1=O)(c1[nH]c3ccccc3c1CCN1C(=O)c3ccccc3C1=O)C2=O` gave TTR transcr act inactive.
N/C(=N\OC(=O)c1ccc2c(c1)OCO2)c1cccnc1 was read as TTR transcr act inactive.
For C[N+]1=C2N[C@@H](c3ccccc3)CC(=O)N2/C(=C\c2ccccc2)[C@@H]1Cc1ccccc1 the results were TTR transcr act inactive.
Screening N#Cc1cccc(NC(=O)CCn2ccnc2)c1 returned TTR transcr act inactive.
`Cc1ccccc1CN[C@@H]1CC[C@@]23CCCN2C(=O)CCC[C@H]3C1` gave TTR transcr act inactive.
For CCCCCCCCN1C(=O)[C@@H](CC(=O)NCCCOCCCC)C[C@@]2(C(=O)OC)C1=C[C@H](C(C)C)O[C@@H]2C1CC1 the results were TTR transcr act inactive.
Screening Cc1nn(C)c(C)c1CCC(=O)N1CCCC(C(=O)c2cccc(OC(C)C)c2)C1 (stereo not given) returned TTR transcr act 10, HuH7 TTR inh inactive and TTR up confirm inactive.
`CCOC(=O)N/N=C/c1ccccc1OCc1ccc(Cl)cc1` gave TTR transcr act inactive.
`Cc1cccc(CN2C[C@]34C=C[C@@H](C[C@@H]3S2(=O)=O)O4)c1` gave TTR transcr act inactive.
For Cc1ccccc1NC(=O)C12CC3CCC1(C)C3(C)CO2 (stereo not given) the results were TTR transcr act 14.0, HuH7 TTR inh inactive and TTR up confirm inactive.
`COC(=O)Cn1cnc2ccccc2c1=O` gave TTR transcr act inactive.
For CCOC(=O)/C(=C\c1ccc(C)cc1)NC(=O)c1ccccc1 the results were TTR transcr act inactive.
O=C(Nc1ccc(OC(F)(F)F)cc1)Nc1c(-c2ccccc2)nc2ncccn12 was read as TTR transcr act inactive.
Screening CC(=O)Oc1ccc(C(=O)Nc2cccc3c2CCCC3)cc1 returned TTR transcr act inactive.
Screening COC(=O)[C@]12C[C@H](CC(=O)NCc3cccs3)C(=O)N(Cc3cccc4ccccc34)C1=C[C@H](C(C)C)O[C@@H]2C1CC1 returned TTR transcr act inactive.
`CC(=O)c1ccc(NC(=S)N2CCCCCC2)cc1` gave TTR transcr act inactive.
CCCCN1CCS(=O)(=O)N(Cc2cn(Cc3ccccc3Br)nn2)C(C(=O)OC)C1 (stereo not given) was read as TTR transcr act inactive.
O=C(OCc1cn(Cc2ccc(F)cc2)nn1)N1CCCC1 was read as TTR transcr act inactive.
